Experimental findings from paper PMC8384837, “Expanding the binding specificity for RNA recognition by a PUF domain” are described below.

Common to all, as to experiment: yeast three-hybrid, YBZ-1, SC-Leu-His + 0.5 mM 3-AT, 4 days
Details in all cases: tags: N-Gal4 AD-HA kept; label: inside an RPR1-promoter hybrid RNA with tandem MS2 sites; ssRNA

Assay [1] has as its target PUM1 PUF domain R1-GLR (Homo sapiens, UniProt Q14671 828-1176, S863G;R864L;Q867R). Summed up:
(§1)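 Pumilio-1 PUF domain libraries, randomized at the three base-contacting residues of each repeat, were co-expressed with matching RNA elements from a centromeric plasmid in strain YBZ-1, which carries a LexA–MS2 coat fusion and a HIS3 reporter. Transformants grew for four days on SC-Leu (input) or on SC-Leu-His + 0.5 mM 3-AT (selection), and the repeat regions were PCR-amplified and Illumina-sequenced. The interaction score is the log change in variant frequency from input to selection. That logarithm is base 2, with a pseudocount of 1 where a variant was absent.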

Assay [2] concerns the target PUM1 PUF domain R8-RFV (Homo sapiens, UniProt Q14671 828-1176, N1122R;Y1123F;Q1126V). A digest of the protocol: as §1
The target in assay [3] is PUM1 PUF domain R7-RVL (Homo sapiens, UniProt Q14671 828-1176, S1079R;N1080V;E1083L). A digest of the protocol:
as §1

Chain of PUM1 PUF domain R7-RVL (Q14671 828-1176 S1079R/N1080V/E1083L): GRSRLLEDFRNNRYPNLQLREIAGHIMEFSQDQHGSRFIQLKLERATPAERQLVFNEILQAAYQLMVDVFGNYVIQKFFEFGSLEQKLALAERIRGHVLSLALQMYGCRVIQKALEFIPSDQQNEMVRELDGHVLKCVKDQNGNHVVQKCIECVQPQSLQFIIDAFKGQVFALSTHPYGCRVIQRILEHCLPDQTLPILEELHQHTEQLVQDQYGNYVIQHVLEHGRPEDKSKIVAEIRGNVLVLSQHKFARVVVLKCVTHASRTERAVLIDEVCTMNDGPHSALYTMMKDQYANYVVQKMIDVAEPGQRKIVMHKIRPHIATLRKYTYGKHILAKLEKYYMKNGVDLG
Chain of PUM1 PUF domain R1-GLR (Q14671 828-1176 S863G/R864L/Q867R): as the sequence (Q14671 828-1176 S1079R/N1080V/E1083L) above, with S36G, R37L, Q40R, R252S, V253N, L256E counted along it
Chain of PUM1 PUF domain R8-RFV (Q14671 828-1176 N1122R/Y1123F/Q1126V): as the sequence (Q14671 828-1176 S1079R/N1080V/E1083L) above, with R252S, V253N, L256E, N295R, Y296F, Q299V counted along it

For the sequence “GGCUAGAACUAGUGGAUCCCCCGGCGCCCGGCGGCUCGAGCCCGGGUAAGUGUAAAUCGUCUGCAUGCCGCCGGGCGCCAUGCCUGCAGGUCGACUCUAGAAAACAUG”, in assay [1], the binding signal was 3.78 log2 enrichment (interaction score).

Consider “GGCUAGAACUAGUGGAUCCCCCGGCGCCCGGCGGCUCGAGCCCGGGUAAGCGUAAAUAGUCUGCAUGCCGCCGGGCGCCAUGCCUGCAGGUCGACUCUAGAAAACAUG”, for which, in assay [2], the binding signal is 6.22 log2 enrichment (interaction score). With “GGCUAGAACUAGUGGAUCCCCCGGCGCCCGGCGGCUCGAGCCCGGGUAAGUUUAAAUAGUCUGCAUGCCGCCGGGCGCCAUGCCUGCAGGUCGACUCUAGAAAACAUG”, in assay [3], the binding signal is 3.33 log2 enrichment (interaction score).
